Data published in PubChem BioAssay AID1851 (National Center for Advancing Translational Sciences (NCATS), 2009).
Values joined by “and” are separate entries in the source; they are usually repeats but may differ in a detail not shown here. Equal values may be shown once. In all, about 16,000 compounds went through this assay and about 5,700 (36%) were called active. Another 24% or so got no clear call; they are omitted. This is one part of the list. Values without a mark were called inactive. Calls follow the shape of the dose curve; as a rule, active = well fitted curve in the direction sought with a large enough effect; inconclusive = small, poorly fitted or top-dose-only effect, or effect the other way; inactive = no such curve, though single readings can be large or run the other way.

Biological target: Cytochrome P450 1A2 (Homo sapiens) (UniProt P05177)
Sequence (P05177 whole entry, looked up): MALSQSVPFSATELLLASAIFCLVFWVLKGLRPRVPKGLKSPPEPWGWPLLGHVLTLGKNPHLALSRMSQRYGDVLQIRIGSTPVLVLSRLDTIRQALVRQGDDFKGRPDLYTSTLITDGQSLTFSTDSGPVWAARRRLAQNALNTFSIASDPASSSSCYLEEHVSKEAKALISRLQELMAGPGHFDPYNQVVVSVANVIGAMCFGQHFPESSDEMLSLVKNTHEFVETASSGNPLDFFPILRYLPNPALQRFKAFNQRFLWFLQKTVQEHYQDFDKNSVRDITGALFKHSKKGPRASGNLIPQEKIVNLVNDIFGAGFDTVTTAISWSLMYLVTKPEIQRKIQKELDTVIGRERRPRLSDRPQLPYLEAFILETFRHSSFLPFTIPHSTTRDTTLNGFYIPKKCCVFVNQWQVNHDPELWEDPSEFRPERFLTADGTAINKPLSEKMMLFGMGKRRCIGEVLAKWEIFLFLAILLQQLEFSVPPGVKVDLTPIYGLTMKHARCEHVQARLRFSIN
Experiment: Cytochrome panel assay with activity outcomes
Settings: recombinant CYP, pro-luciferin dealkylation, luminescence, p450-cyp1a2; series mostly up to 57.1 µM; activity, negative = inhibition: at the top concentration
% is scaled to controls: 0 for no effect and ±100 for the full control effect.

SMILES	activity, negative = inhibition	AC50
Cc1nc2ccccn2c1C(=O)N/N=C/c1ccccc1[N+](=O)[O-]		15.8 µM (active)
Fc1ccc(-c2ccnc3nc(N4CCOCC4)nn23)cc1		10 µM (active)
COc1cccc(OC)c1C(=O)NC(=S)N1CCN(c2ccc(C(F)(F)F)cc2[N+](=O)[O-])CC1	-23.3%	
Cc1ccc(C2C(C(=O)c3ccco3)=C(O)C(=O)N2c2nnc(C)s2)cc1 (stereo unspecified)	3.47%	
NC(=O)CNC(=O)[C@@H]1CC2(CC(c3cccc([N+](=O)[O-])c3)=NO2)CN1C(=O)c1ccccc1 (stereo partly specified)	15.4%	
CCOC(=O)c1sc2nc3c(cc2c1N)COC(C(C)C)C3 (stereo unspecified)	-15.6%	
Cc1nc2cnc(N3CCOCC3)nc2n(Cc2cccs2)c1=O		2 µM (active)
Cc1c(NC(=O)C23CC4CC(CC(C)(C4)C2)C3)c(=O)n(-c2ccccc2)n1C	-19.4%	
CCn1c(O)c(/C=N/N=C2CCCC2)c2ccc(C3=NNC(=O)CC3)cc21	-21%	
C/C(CCN1CCCc2nc(C)c(C)cc21)=N\O[C@@H](C)c1cn([C@H](CO)Cc2ccccc2)nn1	-5.46% [at 11.4 µM] and -2.73% [at 11.4 µM]	
COCCNc1cc(-c2ccccc2CN(C)C)ncn1	-16.8%	
COc1ccc(C(=O)N/C(=C/c2cccs2)C(=O)NCCCn2ccnc2)cc1OC	-12.2%	
C[C@H](CO)NC(=O)[C@H]1C[C@@H]1[C@H](NP(=O)(c1ccccc1)c1ccccc1)c1ccccc1	-7.78%	
Cc1cccc(-n2c(Cn3nc(C)c([N+](=O)[O-])c3C)n[nH]c2=S)c1	1.39%	
Cc1ccc(-c2nnc(-c3ccccc3S(=O)(=O)Cc3ccc(Cl)cc3)o2)cc1	-27.6%	
CN(C)S(=O)(=O)c1cc([N+](=O)[O-])ccc1N1CCCCCC1		14.1 µM (active)
Cc1cc(=O)[nH]c(SCC(=O)Nc2nc3c(s2)CCCC3)n1		12.6 µM (active)
Cc1ccc(S(=O)(=O)N(C)CC(=O)O/N=C(\N)c2ccccn2)cc1	-5.85%	
Cc1nc2ncnn2c(C)c1CCC(=O)Nc1ccc(S(=O)(=O)N2CCCCCC2)cc1	-36%	
O=C(O)/C=C\c1cnc[nH]1	-4.95%	
Cc1nc2cnc(N3CCN(C)CC3)nc2n(Cc2cccs2)c1=O		12.6 µM (active)
CC1=C(C#N)C(Nc2ccc(Cl)cn2)(C(F)(F)F)C(=O)N1 (stereo unspecified)	-10.6%	
Cc1[nH]c2ccccc2c1-c1cc(-c2cc(-c3c(C)[nH]c4ccccc34)nc(N)n2)nc(N)n1		0.398 µM (active)
COCC(=O)N1CCC2(CCCN(c3cccc(-c4ccccc4)c3)C2)CC1		15.8 µM (active)

SMILES	activity, negative = inhibition	AC50
COc1ccc(S(=O)(=O)N(CCc2ccccc2)CC(=O)N2CCOCC2)cc1	-25.1%	
CCC(=O)N1CCc2cc(S(=O)(=O)NC(C(=O)NCc3ccc(F)cc3)C(C)C)ccc21 (stereo unspecified)	-20.8%	
CNc1ncnc2c1ncn2[C@H]1C[C@@H](OP(=O)(O)O)[C@H](COP(=O)(O)O)O1	-14.7%	
Oc1cccc2ccc(SSc3ccc4cccc(O)c4n3)nc12		3.16 µM (active)
c1ccc(Nc2ncncc2-c2ccc3c(c2)OCO3)cc1		0.316 µM (active)
COc1cc(S(C)=O)ccc1-c1nc2ncccc2[nH]1 (stereo unspecified)		0.251 µM (active)
O=C1c2ccccc2C(=O)N1Cc1cc(-c2ccccc2Cl)no1		0.794 µM (active)
Cc1ccc(C(=O)NCC2CCCO2)cc1N1CCCC1=O (stereo unspecified)	-17.5%	
CCn1c(SCc2cccc(C)c2)nnc1-c1ccccc1		3.55 µM (active)
N#C/C(=C\c1ccc(O)c(O)c1)C(=O)NCCc1ccccc1		10 µM (active)
N#C[C@@H](N=Nc1ccccc1C(=O)O)C(N)=O	-8.23% [at 11.4 µM]	
Cc1cc(C)cc(OCC(=O)NNC(=O)c2cc(C)[nH]n2)c1	-6.86%	
COc1ccccc1CN1CCCC2(CCNCC2)C1	9.9%	
CCCCOc1ccc(CNn2c(C)nc3ccccc3c2=O)cc1		15.8 µM (active)
O=S(=O)(c1cnccc1N1CCN(/N=C/c2ccccc2)CC1)N1CCCCC1	-18.1%	
COc1ccccc1OCC(=O)N/N=C1/SCC(=O)N1Cc1ccccc1		5.01 µM (active)
COc1cc([C@H]2c3cc4c(cc3[C@@H](O)[C@@H]3COC(=O)[C@H]23)OCO4)cc(OC)c1OC	-19.8% [at 25.6 µM]	
COc1ccc2c(Cl)c(-c3nnco3)sc2c1		0.794 µM (active)
Cc1cc(C)c(NC(=O)C[C@H](CC(=O)O)c2cccc3ccccc23)c(C(=O)N2CCC3(CCCC3)CC2)c1	2.66%	
FC(F)(F)c1ccccc1-c1ccc2ncnc(NCc3cccnc3)c2c1		1 µM (active)
O=C(O)[C@H](Cc1ccc(O)c([N+](=O)[O-])c1)N1C(=O)c2ccccc2C1=O	-17.9% [at 2.29 µM]	
Cc1ccccc1NC(=S)NN1CCN(C)CC1	-4.46%	
CCCCOc1ccc(C(=O)N/C(=C\c2cccc([N+](=O)[O-])c2)C(=O)OCCC)cc1	-18.3%	
O=[N+]([O-])c1ccc2c(c1)S(=O)c1ccccc1-2 (stereo unspecified)		0.2 µM (active)

SMILES	activity, negative = inhibition	AC50
O=C(COc1ccccc1)Nc1ccc(-c2nnc(-c3ccco3)o2)cc1	7.06%	
CCOC(=O)c1[nH]c(C)c(C)c1C		0.501 µM (active)
CO[C@H]1COC(=O)C/C=C\[C@H](C)COC(=O)[C@@H](OCc2ccccc2)/C=C\[C@@H]1C	-6.26% [at 11.4 µM]	
O=C1CC[C@H](NC(=O)c2ccccc2)C(=O)N1	-20.9% [at 11.4 µM]	
CCc1ccc(C(C(=O)NCc2ccc(OC)cc2)N(CCOC)C(=O)Cc2cccs2)cc1 (stereo unspecified)	-19.9%	
C(=N/Nc1nnc2c(n1)[nH]c1ccccc12)/c1cccnc1		0.631 µM (active)
O=c1[nH]c2ccccc2c2ccccc12		0.251 µM (active)
Cc1cccc(OCC(=O)NNC(=O)CSc2ncc(C#N)c(N)n2)c1	-11.1%	
COc1cccc(-c2ccc3ncnc(N(C)Cc4ccco4)c3c2)c1		1.26 µM (active)
COc1ccc(CCC(C)NC2C3CC4CC(C3)CC2C4)cc1 (stereo unspecified)	-18.9%	
Cc1cc(C2(c3cc(C)c(O)c(C(=O)O)c3)OS(=O)(=O)c3ccccc32)cc(C(=O)O)c1O	-9.3% [at 11.4 µM]	
COc1cc2nc3c(c([Si](C)(C)C(C)(C)C)c2cc1OC)Cn1c-3cccc1=O		5.01 µM (active)
COc1cccc(-c2nccc(NCc3ccccc3)n2)c1		0.501 µM (active)
O=C(O)CSCNC(=O)CC12CC3CC(CC(C3)C1)C2	-1.39%	
O=C(N/N=C/c1ccc(Cl)cc1Cl)c1cccc(F)c1		1.78 µM (active)
O=C(Nc1cccc(F)c1)N1CC[C@@]2(CCCN(C(=O)c3cc(C(F)(F)F)cc(C(F)(F)F)c3)C2)C1	-14.9%	
CN(Cc1ccco1)c1cc(-c2ccccc2Cl)ncn1		2.51 µM (active)
COc1ccccc1-c1cncnc1NCc1cccs1		3.16 µM (active)
CC(C)(C)c1nc(SCC(=O)Nc2ccc(N3CCOCC3)cc2)c2ccccc2n1	-25.2%	
CC(C)(Oc1ccc(-c2cccc3ccccc23)cc1)C(=O)O	8.77% [at 11.4 µM]	
Clc1ccc(CN2CCCN(Cc3ccc(Cl)cc3)C2c2cc3ccccc3c3ccccc23)cc1		0.794 µM (active)
C=CCC(C)(NCc1ccccc1)c1ccco1 (stereo unspecified)	-27.6%	
CCn1c(C)nc2cc(S(=O)(=O)C(F)F)ccc21		5.01 µM (active)
CN1c2ccccc2C(C)(C)C12C=Nc1c(cc(N3CCOCC3)c3ccccc13)O2 (stereo unspecified)	-29.8%	

SMILES	activity, negative = inhibition	AC50
O=[N+]([O-])c1ccc(CSc2ncnc3c2ncn3[C@@H]2O[C@@H](CO)[C@@H](O)[C@H]2O)cc1	-12.3%	
NCCS(=O)O	-5.92%	
CC1CCN(CCCn2c(=S)[nH]c3ccc(N4CCOCC4)cc3c2=O)CC1	-26.7%	
Cc1cccc(CN2CCN(CC(=O)O)C2=O)c1	9.94%	
c1ccc(CN2c3ccccc3-c3nc4ccccc4n3C2c2ccccn2)cc1 (stereo unspecified)		4.47 µM (active)
Nc1nc(-c2ccccc2)cc(-c2ccccc2O)n1		0.631 µM (active)
Cn1cccc1C(=O)N1CCC[C@@]2(CCN(Cc3ccc(C#N)cc3)C2)C1	0.0918%	
COc1cccc(-c2cncnc2NCc2cccc(C)c2)c1		2 µM (active)
COc1ccccc1-c1nc(NC2CC2)c2ccccc2n1		0.316 µM (active)
CN1CC[C@@]2(CCN3CCc4c(oc5ccccc45)[C@@H]3C2)N(C)C1=O	-14.2%	
COc1ccccc1CNc1ncnc2ccc(-c3ccccc3C#N)cc12		1.26 µM (active)
O=C(NN1C(=O)c2ccccc2C1=O)C1CCCCC1	6.68%	
COc1ccccc1CNc1cc(-c2cccnc2)ncn1		1 µM (active)
CON1C(=O)C(=O)N(OC)C(C)(C)C1C (stereo unspecified)	-4.35%	
O=C(CSCc1ccc(Cl)cc1)Nc1ccc2c(c1)OCCO2		17.8 µM (active)
CC(=O)NCCNc1nc(-c2ccccc2C)nc2ccccc12		6.31 µM (active)
O=C(O)C[C@H](Cc1ccc2c(c1)OCO2)C(=O)O	-20% [at 11.4 µM]	
CCOC(=O)CCN1C(=O)[C@H]2[C@H]3[C@H](O)[C@H](O)C/C(=N/OC[C@@H](O)COCc4ccco4)[C@@H]3CC[C@@H]2C1=O	-1.07% [at 11.4 µM]	
CCC1CC2CC(NC(C)=O)C1C2 (stereo unspecified)	-1.77%	
COc1ccc(NC(=O)N2CC3(CCN(S(C)(=O)=O)CC3)C2)cc1	-4.57%	
Clc1ccc(Cl)c(Nc2ccnc(SCc3ccccc3)n2)c1		0.501 µM (active)
CC1=NN(c2ccccc2)C(=O)/C1=C\N1CC(C)OC(C)C1 (stereo unspecified)	-23.7%	
Cc1ccc(S(=O)(=O)N[C@@H]2COC(=O)C/C=C\[C@H](C)COC(=O)N[C@@H](C)C(=O)C/C=C\[C@H]2C)cc1	-0.145% [at 11.4 µM]	
CN1c2ccccc2Oc2c(c(=O)n(C)c(=O)n2C)C1c1cccc([N+](=O)[O-])c1 (stereo unspecified)	-15.5%	
